Data as given in article PMC12820563, “FoxP3 forms a head-to-head dimer in vivo and stabilizes its multimerization on adjacent microsatellites”.
In all, about 16,000 sequences were measured (“rpm ratio (pull-down/input)”: median about 0.5, highest 2% from about 5.5 on). Shown is part of a subset that was picked to be rich in the highest values.

molecular target: T1, MBP-FoxP3dN (Mus musculus, UniProt Q99JB6 188-423); experiment: PD-seq (MBP pull-down with sequencing); 20 mM Tris-HCl pH 7.5, 100 mM NaCl, 1.5 mM MgCl2, 0.4 uM protein, 0.1 uM dsDNA library, 30 min, room temperature, amylose pull-down; high values mean tight binding; settings: protein: recombinant; tags: His6-MBP; chain copies: 2; dsDNA, one strand shown
T1 sequence: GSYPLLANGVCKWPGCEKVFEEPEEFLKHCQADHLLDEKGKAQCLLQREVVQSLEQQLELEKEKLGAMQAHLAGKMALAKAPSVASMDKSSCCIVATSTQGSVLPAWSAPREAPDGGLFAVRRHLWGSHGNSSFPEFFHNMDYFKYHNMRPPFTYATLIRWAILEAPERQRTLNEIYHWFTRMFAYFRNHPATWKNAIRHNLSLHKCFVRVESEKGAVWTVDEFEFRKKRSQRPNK
Method in brief: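 Protein and DNA were mixed at 0.4 µM and 0.1 µM and held for 30 min at room temperature in Tris pH 7.5 buffer with NaCl and MgCl2; the protein was a His6-MBP-tagged, N-terminally truncated mouse FoxP3 or FoxP1 fragment from E. coli, and the DNA a Klenow-filled double-stranded degenerate library. Amylose resin captured the complexes, which were washed three times. Binding is read as reads-per-million enrichment of pull-down versus input after Illumina sequencing, with replicates pooled.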

Sequence | binding signal
GATGATTGTTCTCCCAGCTGATGAATTCTGTGTATCGAGTAAACAAATTTTCCTAATCTTTCTGTTCAAGCGCCATCTAC | 5.85 RPM ratio (pull-down/input)
GATGATTGTTCTCCCAGCTGATGAATTCAGCAAATCGAGTAAACAAATTTTCCTAATCTTTCTGTTCAAGCGCCATCTAC | 0.539 RPM ratio (pull-down/input)
GATGATTGTTCTCCCAGCTGATGAATTGGGTGGATCGAGTAAACAAATTTTCCTAATCTTTCTGTTCAAGCGCCATCTAC | 0.423 RPM ratio (pull-down/input)
GATGATTGTTCTCCCAGCTGATGAATTTGTGTAGTCGAGTAAACAAATTTTCCTAATCTTTCTGTTCAAGCGCCATCTAC | 6.14 RPM ratio (pull-down/input)
GATGATTGTTCTCCCAGCTGATGAATTTTGTGTGTCGAGTAAACAAATTTTCCTAATCTTTCTGTTCAAGCGCCATCTAC | 5.59 RPM ratio (pull-down/input)
GATGATTGTTCTCCCAGCTGATGAATTCGCATTTTCGAGTAAACAAATTTTCCTAATCTTTCTGTTCAAGCGCCATCTAC | 4.25 RPM ratio (pull-down/input)
GATGATTGTTCTCCCAGCTGATGAATTAATTGTCTCGAGTAAACAAATTTTCCTAATCTTTCTGTTCAAGCGCCATCTAC | 3.16 RPM ratio (pull-down/input)
GATGATTGTTCTCCCAGCTGATGAATTAGTAGTATCGAGTAAACAAATTTTCCTAATCTTTCTGTTCAAGCGCCATCTAC | 2.45 RPM ratio (pull-down/input)
GATGATTGTTCTCCCAGCTGATGAATTTTGCTTATCGAGTAAACAAATTTTCCTAATCTTTCTGTTCAAGCGCCATCTAC | 6.46 RPM ratio (pull-down/input)
GATGATTGTTCTCCCAGCTGATGAATTTTTCGTGTCGAGTAAACAAATTTTCCTAATCTTTCTGTTCAAGCGCCATCTAC | 0.363 RPM ratio (pull-down/input)
GATGATTGTTCTCCCAGCTGATGAATTAGGTAGTTCGAGTAAACAAATTTTCCTAATCTTTCTGTTCAAGCGCCATCTAC | 0.919 RPM ratio (pull-down/input)
GATGATTGTTCTCCCAGCTGATGAATTGGTGTTGTCGAGTAAACAAATTTTCCTAATCTTTCTGTTCAAGCGCCATCTAC | 3.18 RPM ratio (pull-down/input)
GATGATTGTTCTCCCAGCTGATGAATTATTTTAGTCGAGTAAACAAATTTTCCTAATCTTTCTGTTCAAGCGCCATCTAC | 0.414 RPM ratio (pull-down/input)
GATGATTGTTCTCCCAGCTGATGAATTTATCGCCTCGAGTAAACAAATTTTCCTAATCTTTCTGTTCAAGCGCCATCTAC | 1.07 RPM ratio (pull-down/input)
GATGATTGTTCTCCCAGCTGATGAATTGAATATTTCGAGTAAACAAATTTTCCTAATCTTTCTGTTCAAGCGCCATCTAC | 0.671 RPM ratio (pull-down/input)
GATGATTGTTCTCCCAGCTGATGAATTGTTTCTGTCGAGTAAACAAATTTTCCTAATCTTTCTGTTCAAGCGCCATCTAC | 1 RPM ratio (pull-down/input)
GATGATTGTTCTCCCAGCTGATGAATTGGTTACCTCGAGTAAACAAATTTTCCTAATCTTTCTGTTCAAGCGCCATCTAC | 0.673 RPM ratio (pull-down/input)
GATGATTGTTCTCCCAGCTGATGAATTCGTATGCTCGAGTAAACAAATTTTCCTAATCTTTCTGTTCAAGCGCCATCTAC | 2.01 RPM ratio (pull-down/input)
GATGATTGTTCTCCCAGCTGATGAATTCAATTTGTCGAGTAAACAAATTTTCCTAATCTTTCTGTTCAAGCGCCATCTAC | 2.23 RPM ratio (pull-down/input)

Sequence | binding signal
GATGATTGTTCTCCCAGCTGATGAATTTGGGCATTCGAGTAAACAAATTTTCCTAATCTTTCTGTTCAAGCGCCATCTAC | 4.79 RPM ratio (pull-down/input)
GATGATTGTTCTCCCAGCTGATGAATTTGGCTGTTCGAGTAAACAAATTTTCCTAATCTTTCTGTTCAAGCGCCATCTAC | 1.17 RPM ratio (pull-down/input)
GATGATTGTTCTCCCAGCTGATGAATTTTGATATTCGAGTAAACAAATTTTCCTAATCTTTCTGTTCAAGCGCCATCTAC | 3.34 RPM ratio (pull-down/input)
GATGATTGTTCTCCCAGCTGATGAATTACAGCCGTCGAGTAAACAAATTTTCCTAATCTTTCTGTTCAAGCGCCATCTAC | 0.412 RPM ratio (pull-down/input)
GATGATTGTTCTCCCAGCTGATGAATTGTATTTTTCGAGTAAACAAATTTTCCTAATCTTTCTGTTCAAGCGCCATCTAC | 3.78 RPM ratio (pull-down/input)
GATGATTGTTCTCCCAGCTGATGAATTTGCCTCCTCGAGTAAACAAATTTTCCTAATCTTTCTGTTCAAGCGCCATCTAC | 2.37 RPM ratio (pull-down/input)
GATGATTGTTCTCCCAGCTGATGAATTATTGCATTCGAGTAAACAAATTTTCCTAATCTTTCTGTTCAAGCGCCATCTAC | 7.31 RPM ratio (pull-down/input)
GATGATTGTTCTCCCAGCTGATGAATTTCAACTGTCGAGTAAACAAATTTTCCTAATCTTTCTGTTCAAGCGCCATCTAC | 0.377 RPM ratio (pull-down/input)
GATGATTGTTCTCCCAGCTGATGAATTGGCGTCCTCGAGTAAACAAATTTTCCTAATCTTTCTGTTCAAGCGCCATCTAC | 1.06 RPM ratio (pull-down/input)
GATGATTGTTCTCCCAGCTGATGAATTTGGTGCCTCGAGTAAACAAATTTTCCTAATCTTTCTGTTCAAGCGCCATCTAC | 1.91 RPM ratio (pull-down/input)
GATGATTGTTCTCCCAGCTGATGAATTATCCCGGTCGAGTAAACAAATTTTCCTAATCTTTCTGTTCAAGCGCCATCTAC | 0.208 RPM ratio (pull-down/input)
GATGATTGTTCTCCCAGCTGATGAATTACTATCGTCGAGTAAACAAATTTTCCTAATCTTTCTGTTCAAGCGCCATCTAC | 0.509 RPM ratio (pull-down/input)
GATGATTGTTCTCCCAGCTGATGAATTTTGCGCGTCGAGTAAACAAATTTTCCTAATCTTTCTGTTCAAGCGCCATCTAC | 3.39 RPM ratio (pull-down/input)
GATGATTGTTCTCCCAGCTGATGAATTTCTACCGTCGAGTAAACAAATTTTCCTAATCTTTCTGTTCAAGCGCCATCTAC | 0.222 RPM ratio (pull-down/input)
GATGATTGTTCTCCCAGCTGATGAATTCTCTGCCTCGAGTAAACAAATTTTCCTAATCTTTCTGTTCAAGCGCCATCTAC | 0.284 RPM ratio (pull-down/input)
GATGATTGTTCTCCCAGCTGATGAATTTCCCATGTCGAGTAAACAAATTTTCCTAATCTTTCTGTTCAAGCGCCATCTAC | 0.287 RPM ratio (pull-down/input)
GATGATTGTTCTCCCAGCTGATGAATTCGTATCGTCGAGTAAACAAATTTTCCTAATCTTTCTGTTCAAGCGCCATCTAC | 1.53 RPM ratio (pull-down/input)
GATGATTGTTCTCCCAGCTGATGAATTTGAGCACTCGAGTAAACAAATTTTCCTAATCTTTCTGTTCAAGCGCCATCTAC | 0.481 RPM ratio (pull-down/input)
GATGATTGTTCTCCCAGCTGATGAATTGTGTATGTCGAGTAAACAAATTTTCCTAATCTTTCTGTTCAAGCGCCATCTAC | 5.84 RPM ratio (pull-down/input)

Sequence | binding signal
GATGATTGTTCTCCCAGCTGATGAATTATGAAATTCGAGTAAACAAATTTTCCTAATCTTTCTGTTCAAGCGCCATCTAC | 0.632 RPM ratio (pull-down/input)
GATGATTGTTCTCCCAGCTGATGAATTCGGCAAGTCGAGTAAACAAATTTTCCTAATCTTTCTGTTCAAGCGCCATCTAC | 1.34 RPM ratio (pull-down/input)
GATGATTGTTCTCCCAGCTGATGAATTCTTTAGTTCGAGTAAACAAATTTTCCTAATCTTTCTGTTCAAGCGCCATCTAC | 0.297 RPM ratio (pull-down/input)
GATGATTGTTCTCCCAGCTGATGAATTCGCATTCTCGAGTAAACAAATTTTCCTAATCTTTCTGTTCAAGCGCCATCTAC | 4.89 RPM ratio (pull-down/input)
GATGATTGTTCTCCCAGCTGATGAATTGCAGCCTTCGAGTAAACAAATTTTCCTAATCTTTCTGTTCAAGCGCCATCTAC | 2.83 RPM ratio (pull-down/input)
GATGATTGTTCTCCCAGCTGATGAATTTATGTTGTCGAGTAAACAAATTTTCCTAATCTTTCTGTTCAAGCGCCATCTAC | 4.93 RPM ratio (pull-down/input)
GATGATTGTTCTCCCAGCTGATGAATTCTGTGCCTCGAGTAAACAAATTTTCCTAATCTTTCTGTTCAAGCGCCATCTAC | 1.19 RPM ratio (pull-down/input)
GATGATTGTTCTCCCAGCTGATGAATTCACTGTATCGAGTAAACAAATTTTCCTAATCTTTCTGTTCAAGCGCCATCTAC | 0.627 RPM ratio (pull-down/input)
GATGATTGTTCTCCCAGCTGATGAATTGATTTGTTCGAGTAAACAAATTTTCCTAATCTTTCTGTTCAAGCGCCATCTAC | 3.85 RPM ratio (pull-down/input)
GATGATTGTTCTCCCAGCTGATGAATTCAATTAGTCGAGTAAACAAATTTTCCTAATCTTTCTGTTCAAGCGCCATCTAC | 1.25 RPM ratio (pull-down/input)
GATGATTGTTCTCCCAGCTGATGAATTATTTCATTCGAGTAAACAAATTTTCCTAATCTTTCTGTTCAAGCGCCATCTAC | 0.381 RPM ratio (pull-down/input)
GATGATTGTTCTCCCAGCTGATGAATTTTACGATTCGAGTAAACAAATTTTCCTAATCTTTCTGTTCAAGCGCCATCTAC | 0.308 RPM ratio (pull-down/input)
GATGATTGTTCTCCCAGCTGATGAATTTATTATGTCGAGTAAACAAATTTTCCTAATCTTTCTGTTCAAGCGCCATCTAC | 5.83 RPM ratio (pull-down/input)
GATGATTGTTCTCCCAGCTGATGAATTGGCGGTATCGAGTAAACAAATTTTCCTAATCTTTCTGTTCAAGCGCCATCTAC | 0.566 RPM ratio (pull-down/input)
GATGATTGTTCTCCCAGCTGATGAATTTCTTTGTTCGAGTAAACAAATTTTCCTAATCTTTCTGTTCAAGCGCCATCTAC | 2.28 RPM ratio (pull-down/input)
GATGATTGTTCTCCCAGCTGATGAATTACGCGCATCGAGTAAACAAATTTTCCTAATCTTTCTGTTCAAGCGCCATCTAC | 1.54 RPM ratio (pull-down/input)
GATGATTGTTCTCCCAGCTGATGAATTGTTTTAGTCGAGTAAACAAATTTTCCTAATCTTTCTGTTCAAGCGCCATCTAC | 1.21 RPM ratio (pull-down/input)
GATGATTGTTCTCCCAGCTGATGAATTCCGCCACTCGAGTAAACAAATTTTCCTAATCTTTCTGTTCAAGCGCCATCTAC | 6.15 RPM ratio (pull-down/input)
GATGATTGTTCTCCCAGCTGATGAATTCTGTATATCGAGTAAACAAATTTTCCTAATCTTTCTGTTCAAGCGCCATCTAC | 5.72 RPM ratio (pull-down/input)
